BoNT F protease: blocks Botulinum neurotoxin F light chain protease; Multiplex microsphere protease cleavage assay, flow cytometry; inhibition, % at 10 µM; 360,000 compounds, 0.22% hits; in the data active means inhibition above about 35%, passing the limit was not always enough; inconclusive means no clear call, values can overlap the other calls; further: plate controls were buffer without enzyme for full effect and enzyme alone for no effect
BoNT A protease: blocks Botulinum neurotoxin A light chain protease; multiplex microsphere protease substrate cleavage, flow cytometry; inhibition, % at 10 µM; 360,000 compounds, 0.17% hits; AID 588499; further: plate controls were buffer without enzyme for full effect and enzyme alone for no effect
Anthrax LF prot: blocks Bacillus anthracis lethal factor protease. P15917. multiplex microsphere protease cleavage assay, LF. inhibition, % at 10 µM. 360,000 compounds, 0.12% hits; further: plate controls were buffer without enzyme for full effect and enzyme alone for no effect
Autofluor counter: counter-screen for toxin protease inhibitors: compound fluorescence; AID 624483; 360,000 compounds, 3.1% hits; fluorescence intensity (no concentration beside the values); compound autofluorescence counterscreen, microsphere flow cytometry; hits give high values; in the data active means fluorescence intensity above about 16000; inconclusive means no clear call, values can overlap the other calls
* marks the source's active call; other numbers are inactive results; ? = inconclusive. The list is not random: actives were taken first. Their share in the collection is about 3.5%. Unless noted, no stated cut-off is given here; in the data, active means inhibition above about 30%; inconclusive means no clear call, values can overlap the other calls; inactive means below that.

SMILES	BoNT F protease	BoNT A protease	Anthrax LF prot	Autofluor counter
Clc1ccc2c(NCc3ccccc3)ccnc2c1	0	-2	-2	3800
CCS(=O)(=O)Nc1ccc(C2=NN(C(=O)c3ccco3)C(c3cccc(F)c3)C2)cc1 (configuration not stated)	-5	0	0	2506
Cc1cc(C)cc(NC(=O)C(c2ccccc2)N2CCN(CC(=O)NC3CC3)CC2)c1 (configuration not stated)	-12	-2	1	5472
CC(=O)Nc1ccc(S(=O)(=O)NC(C)C(=O)OCC(=O)Nc2ccc(F)cc2Cl)cc1 (configuration not stated)	3	0	-2	3816
O=C(NCc1cccnc1)c1cc2ccccc2oc1=O	1	1	-1	22899*
O=C(CN1CC(c2ccccc2)CC1=O)OCc1cccc(Br)c1 (configuration not stated)	16	?	-26	?
Cc1ccc(-n2nc(C)c(C(=O)Nc3cccc(C(=O)NC4CC4)c3)n2)c(C)c1	-8	0	-5	3544
Cc1ccc(S(=O)(=O)/C(C#N)=C/c2c(N3CCC(C(N)=O)CC3)nc3c(C)cccn3c2=O)cc1	10	3	12	8291
COC(=O)c1cc(-c2ccccc2)sc1NC(=O)CN1C(=O)c2ccccc2C1=O	-2	?	-4	23511*
CC(C)NC(=O)Cn1c(SCC(=O)N2CCc3ccccc3C2)nc2ccccc21	-7	-3	-1	20580*
CC1(C)CC(=O)C(C(c2ccc(Br)cc2)C2C(=O)CC(C)(C)CC2=O)C(=O)C1	?	-3	9	3905
CC(=O)Nc1cccc(-c2ccnc3c2CC(C(=O)Nc2cccc(OC(F)(F)F)c2)O3)c1 (configuration not stated)	5	0	4	3606
CCN1CCN(CC(=O)N2c3ccccc3CC2C)CC1 (configuration not stated)	-4	-3	0	24267*
Cc1cccc(-n2c(C)nc3cc(C(=O)NCCN4CCOCC4)ccc32)c1	-3	-1	-8	3773
CC1CN(S(=O)(=O)c2cc(C(=O)NCCCN3CCCC3=O)ccc2Cl)CC(C)O1 (configuration not stated)	18	4	1	4278
CC(OC(=O)CNC(=O)C1CCCCC1)C(=O)NCc1ccccc1 (configuration not stated)	-4	0	9	3461
S=C1SCN(Cc2ccccn2)CN1Cc1ccco1	-3	1	2	16488*
CCOc1ccc(N2C(=O)CC(/C=C3/N(C)c4ccccc4C3(C)C)C2=O)cc1 (configuration not stated)	-11	3	1	2652
O=C(CSCC(=O)Nc1ccccc1)N/N=C/c1c(O)ccc2ccccc12	-2	5	6	23512*
CCCOc1ccc(N2C(=O)CC(N(Cc3ccco3)C(=O)CC)C2=O)cc1 (configuration not stated)	23	4	8	4054
CCCc1cc(=O)[nH]c(SCC(=O)N2CCCC2=O)n1	-14	-4	0	6095
COc1ccc(-c2nnc3sc(COc4ccc(C)cc4)nn23)cc1	?	1	-6	4619
O=C(Nc1ccccc1)NC1(C(=O)NCc2ccc3c(c2)OCO3)CCCCC1	2	1	-1	22677*
CC1Oc2ccccc2N(CC(=O)N(Cc2ccccc2)Cc2ccccn2)C1=O (configuration not stated)	-1	0	-3	23187*
CCC(C)(CN(C)C)OC(=O)c1ccccc1 (configuration not stated)	0	0	-7	5623
SMILES	BoNT F protease	BoNT A protease	Anthrax LF prot	Autofluor counter
CC(=O)NCCCc1nc2ccccc2n1Cc1ccccc1C	-2	?	0	24006*
O=C(Nc1ccc(Cl)cc1)N[C@@H]1c2c(ccc3ccccc23)OC[C@@H]1CO	-2	-3	-3	23698*
CC(C)(C)c1ccccc1OCC(=O)Nc1ncn[nH]1	-9	-1	9	9364
O=C(O)CCCCCN1C(=O)/C(=C\c2ccc(-c3ccc(Cl)cc3)o2)SC1=S	10	43*	22	3516
N#Cc1ccc2sn(-c3ccccc3)c(=O)c2c1	2	33*	-2	4005
Cc1cc(SCC(=O)N/N=C/c2ccc(O)c(O)c2O)c(C)cc1Br	-1	3	0	22001*
CCc1cc(C(=O)Nc2ccccc2)cs1	-4	-2	-2	16734*
COC(=O)C1=C(C)N=C2SCCC(=O)N2C1c1ccc(C(=O)OC)cc1 (configuration not stated)	-7	-3	-1	24822*
N#CCCSc1ncnc2c1oc1ccccc12	-1	2	-2	18891*
Cc1cc(=O)n2ccccc2c1C#N	4	?	1	22057*
CC(=O)N(CCc1ccccc1)Cc1cc2cc(C)ccc2[nH]c1=O	-23	-3	-8	4478
COC(=O)C1=C(C)NC(=O)NC1c1ccccc1 (configuration not stated)	-3	-2	-3	23564*
CCN1C(=O)C(CC(=O)Nc2ccc(OC)cc2)N(Cc2cccnc2)C1=S (configuration not stated)	3	1	0	10462
Cc1cc(C)n2nc(SCC(=O)N3CCC4(CC3)OCCO4)nc2n1	2	2	-8	19682*
Oc1ccc(Cl)cc1CNCC1CCCO1 (configuration not stated)	-7	-4	-2	20694*
CC(C)C[C@H]1CN(CCCC[C@@H]2CNC(=O)C(=O)N2CCc2ccccc2)C(=O)C(=O)N1CCc1ccc(O)cc1	-9	0	-2	6017
Cc1[nH]c(=O)c(C#N)c2c1CSC(C)(C)C2	2	-1	-4	11326
CC(C)(C)C(=O)Nc1ccccc1C(=O)Nc1cc(Cl)ccc1Cl	-1	-1	-1	23417*
CCSC(=O)N1c2ccc(OC)cc2C=CC1C#N (configuration not stated)	1	0	-2	3730
COc1ccc(C(=O)OCCN=C2NS(=O)(=O)c3ccccc32)cc1OC	7	7	2	21489*
Cc1ccc(NS(=O)(=O)c2ccc(N3C(=O)CCC3=O)cc2)cc1	10	7	-18	18928*
CCOC(=O)c1c(NC(=O)CSc2nc3ccccc3o2)sc(C)c1C	5	?	-4	19163*
O=C(/C=C/[C@H]1O[C@@H](n2cnc3c(NC(=O)c4ccccc4)ncnc32)[C@H](O)[C@@H]1O)NCc1cccc2ccccc12	-16	-1	7	4316
CC1CCN(S(=O)(=O)c2cc(Cl)ccc2Br)CC1	-4	0	0	12013
Cc1cc(NC(=O)CSc2nnc(CNc3ccc(F)cc3)n2C2CCCCC2)no1	1	0	-2	23158*
SMILES	BoNT F protease	BoNT A protease	Anthrax LF prot	Autofluor counter
Cc1ccc(S(=O)(=O)NCC(=O)NC2CCCC2)cc1	-1	-2	0	23092*
CN(CC(=O)O)S(=O)(=O)c1cc(Cl)ccc1Cl	-12	-1	1	7073
O=C1SC(SCc2ccccc2)=N/C1=C\c1ccco1	-4	-2	-3	23038*
Cc1ccc(OCCN2CCC2(C)C(=O)Nc2ccc3c(c2)OCO3)cc1 (configuration not stated)	-7	-1	-2	3728
Cc1ccc(C(=O)Nc2c(C)n(C)n(-c3ccccc3)c2=O)cc1S(=O)(=O)N1CCOCC1	4	1	0	2306
O=C(COc1ccccc1)OCC(=O)c1ccc(S(=O)(=O)N2CCCCC2)cc1	1	0	7	3890
Cc1cccc(NC(=O)c2sc3nc(-c4ccc(F)cc4)cn3c2C)n1	1	?	-1	19776*
O=C(N/N=C/C=C/c1ccccc1[N+](=O)[O-])c1cccnc1	3	0	2	2559
CC1CCN(S(=O)(=O)c2ccc(NC(=O)Cc3cccs3)cc2)CC1	1	2	-3	20322*
